# Compounds with a hit are over-represented: about 11% of the library has one in this group of screens.
# IMPase Li cell = membrane-permeable IMPase blocker, potentiated with lithium. CHO-M1 cells, IP1 TR-FRET (IP-One), carbachol + lithium. Potency, µM (titrated, usually from 59.4 µM), for the others: at the top dose activity, negative = IMPase inhibition, most hits filed as inhibitors. hit rate 0.35% among 210,000. AID 1457;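 also: IP1 builds up when IMPase is blocked and the TR-FRET signal falls; potency is read from the fitted curve at half-maximal effect; plate controls were basal vehicle for no effect and high inhibitor control for full effect; nearly all actives have a fitted effect of over 50% in size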
#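 Lithium-sensitised IP1 accumulation assay; M1-expressing CHO cells treated 30 min at 37C with compound. Competitive antibody detection by time-resolved FRET followed a 10 min room-temperature lysis step.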
# IMPase cell inh = cell-permeable inhibitors of inositol monophosphatase (IMPase); P97697; inhibition (IP1 accumulation), % at 46.1 µM; CHO-M1 cells, IP1 accumulation, HTRF TR-FRET ratio; 120,000 tested, under 10 active; active = well fitted curve in the direction sought with a large enough effect in the signal ratio, not every such curve was filed as active; inconclusive = small, poorly fitted or top-dose-only effect, or a change in a side signal; inactive = no such curve, though single readings can be large or run the other way; the % refers to the signal ratio;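 also: cells stimulated with carbachol in lithium chloride buffer; plate controls were DMSO basal wells for no effect and reference inhibitor wells for full effect; higher means more IMPase inhibition seen as more IP1 and lower FRET ratio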
#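 The IP-One HTRF competitive assay in carbachol-stimulated CHO-M1 cells quantifies cellular IP1. Compounds spanned up to 46 uM final, and activity is expressed as AC50 from concentration-response fits of the ratio and donor data.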
# PNC inhibitor = blocks assembly of the perinucleolar compartment; activity change (PNC), negative = inhibition, % at 10 µM; AID 2417; hit rate 3.1% among 140,000; PC3M PTB-GFP, PNC prevalence imaging, 16 h; active compounds read low;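 active = readout at or below -70, meaning at least 70% loss of cells showing the perinucleolar compartment, a nuclear body marking cancer cells; inconclusive = readout between -30 and a set limit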;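 also: plate controls were DMSO wells for no effect and camptothecin positive control wells for full effect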
#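 Compounds are pinned in duplicate onto adhered PC3M cells stably expressing GFP-tagged PTB and incubated 16 h at 37 C. Cells are then fixed, nuclei stained with Hoechst, and PNC-positive cells counted.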
# ALDH1A1 block = inhibitors of human aldehyde dehydrogenase 1A1 | P00352 | Potency, µM (titrated, usually from 75.3 µM), for inactives: at the top dose activity, negative = inhibition, hits mostly inhibitors | Purified ALDH1A1, NADH fluorescence, propionaldehyde substrate | AID 1030 | hit rate 7.3% among 220,000; active = well fitted inhibition curve with a large enough effect, not every such curve was filed as active; inconclusive = small, poorly fitted or top-dose-only effect, or another doubt; inactive = no such curve, though single readings can be large or run the other way;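 also: potency is read from the fitted curve at half-maximal effect; plate controls were no enzyme wells and a reference inhibitor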
# 12-hLO inh = inhibitors of human 12-lipoxygenase (ALOX12) | P18054 | purified 12-hLO, xylenol orange hydroperoxide absorbance | Potency, µM (top dose mostly 57.1 µM), inactives show at the highest dose activity change, negative = inhibition, most hits filed as inhibitors | hit rate 0.12% among 150,000; also: potency is read from the fitted curve at half-maximal effect; nearly all actives have a fitted effect of over 55% in size
# Target sequence (P18054 whole entry, looked up): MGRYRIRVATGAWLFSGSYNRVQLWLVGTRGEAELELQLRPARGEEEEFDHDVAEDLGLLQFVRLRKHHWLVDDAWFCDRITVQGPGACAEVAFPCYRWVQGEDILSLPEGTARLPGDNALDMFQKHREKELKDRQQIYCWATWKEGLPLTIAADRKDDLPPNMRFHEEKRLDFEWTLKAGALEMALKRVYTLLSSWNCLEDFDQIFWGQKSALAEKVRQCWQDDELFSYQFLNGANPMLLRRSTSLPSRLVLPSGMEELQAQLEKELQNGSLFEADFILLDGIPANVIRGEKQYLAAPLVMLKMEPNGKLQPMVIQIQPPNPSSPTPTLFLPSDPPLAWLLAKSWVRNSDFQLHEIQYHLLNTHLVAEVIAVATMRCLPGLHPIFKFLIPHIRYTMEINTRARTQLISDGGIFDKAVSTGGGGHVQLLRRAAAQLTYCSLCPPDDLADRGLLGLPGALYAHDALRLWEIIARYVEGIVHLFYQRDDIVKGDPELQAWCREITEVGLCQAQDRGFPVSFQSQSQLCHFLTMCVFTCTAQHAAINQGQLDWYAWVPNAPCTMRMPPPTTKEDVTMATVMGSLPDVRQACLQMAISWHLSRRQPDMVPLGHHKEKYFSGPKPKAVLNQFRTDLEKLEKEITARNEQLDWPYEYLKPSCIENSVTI
#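 Lipoxygenase turnover measured by absorbance at 573 and 405 nm after Fe-XO development. Human 12hLO 150 nM, arachidonate 40 uM, pH 7.0 Hepes buffer with detergent; 15 min compound preincubation, 30 min reaction.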
# HPGD block = blocks human HPGD enzyme activity | P15428 | purified HPGD, NADH fluorescence kinetic, PGE2 substrate | Potency, µM, for inactives: at the highest dose activity change, negative = inhibition, usual class: inhibitors | hit rate 4.3% among 150,000 | AID 894; active = well fitted inhibition curve with a large enough effect, not every such curve was filed as active; inconclusive = small, poorly fitted or top-dose-only effect, or another doubt; inactive = no such curve, though single readings can be large or run the other way; also: potency is read from the fitted curve at half-maximal effect
#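 NADH formation kinetics: reaction with 30 uM PGE2 and 1 mM NAD+ (final), 20 nM enzyme, Tris-HCl pH 8 with Tween 20, after 15 min compound preincubation at room temperature. Fluorescence change, last versus first of five reads.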
# Numbers without * were called inactive; u = inconclusive; x = no result given; [ ] = another dose, or the depositor's remark. Unless noted, calls follow the shape of the dose curve; as a rule, active = well fitted curve in the direction sought with a large enough effect; inconclusive = small, poorly fitted or top-dose-only effect, or another doubt; inactive = no such curve, though single readings can be large; an effect the other way counts as inactive or inconclusive. Unless noted, % is scaled to controls: 0 for no effect and ±100 for the full control effect.
SMILES,IMPase Li cell,IMPase cell inh,PNC inhibitor,ALDH1A1 block,12-hLO inh,HPGD block
CN(C)c1ccc(/C=N/N=C2/NC(=O)/C(=C/c3ccc([N+](=O)[O-])cc3)S2)cc1,11%[38.3 µM],7,-9,25µM*,-3%,-25%
C=CCn1c(N)c(C(=O)NCCC2=CCCCC2)sc1=S,-5%,5,-9,3.5µM*,-19%,14µM*
Cc1ccc(-c2ccc(/C=C/C(=O)c3ccccc3)o2)cc1,3%,-5,u,3.2µM*,-18%,14µM*
O=C(Nc1ccccc1N1CCN(C(=O)c2ccc(Cl)cc2)CC1)c1ccc2c(c1)OCO2,32%[38.3 µM],0,-102*,u,-20%,u
COc1ccc2oc(=N)c(-c3nnc4n3CCCCC4)cc2c1,13%[38.3 µM],-6,-3,u,6%,u
CCc1ccc(NC(=O)CSCCO)cc1,-6%,x,32,-4%,0%,20µM*
CCCCNC(=O)CNC(=S)N(Cc1ccccc1F)C1CCCCC1,6%,x,x,22µM*,x,x
O=C(NCc1nnc2c3ccccc3c(-c3ccccc3)nn12)c1ccc(Cl)cc1,13%,x,-111*,7%,-2%,-6%
CCNc1ncc2nc(-c3ccc(Cl)cc3)c(=O)n(Cc3cccs3)c2n1,-11%,x,x,u,x,x
C=CCN1C(c2ccccc2)=CS/C1=C(\C#N)c1nnc2n1CCCCC2,8%[38.3 µM],u,-18,18µM*,-1%,25µM*
N/C(=N\OC(=O)c1ccc(Cl)cc1Cl)c1ccccc1,13%[38.3 µM],2,-9,-5%,-10%,14µM*
O=C(NCc1ccccc1Cl)c1ccc(Br)o1,5%,x,x,u,x,x
Cc1nc(SCC(=O)OC(C)(C)C)c2c3c(sc2n1)CCCC3,x,5,x,x,x,x
Cn1cccc1Cc1nnc(SCC(=O)NCc2ccccc2)n1-c1ccc(F)cc1,12%[38.3 µM],-6,-20,-14%,-2%,-12%
Cc1ccc(S(=O)(=O)N(CC(=O)Nc2cccc(N(C)S(C)(=O)=O)c2)c2ccc(Cl)c(Cl)c2)cc1,22%[38.3 µM],-1,u,4%,-12%,-13%
N#CCCN(Cc1cccnc1)S(=O)(=O)c1ccc(S(=O)(=O)N2CCCCCC2)cc1,15%[38.3 µM],17,40,u,-2%,-4%
COCCNC(=O)Cn1cc(C(=S)N2CCOCC2)c2ccccc21,2%,x,x,32µM*,x,x
Cc1cccc(C(=O)c2cnc3ccccc3c2-c2ccccc2)c1,44%[38.3 µM],12,-8,13µM*,-8%,u
CCOC(=O)c1sc(N)c(C(=O)OCC)c1COC(=O)C1CC(=O)N(Cc2ccco2)C1 (centres undefined),17%[38.3 µM],-1,41,20µM*,-10%,-21%
CN(C)c1ccc(NC(=O)CSc2nnc(-c3cccs3)n2Cc2ccco2)cc1,35%[38.3 µM],10,32,18µM*,5%,-11%
O=C(N/N=C/c1ccc(F)cc1)c1sccc1OCc1ccc(F)cc1,6%[38.3 µM],-8,-15,-2%,-14%,-18%
COc1ccc(C(=O)C2CCCN(Cc3ccc(C#CCCO)cc3)C2)cc1F (centres undefined),33%,x,x,u,x,x
COCCN=C1Sc2nc3c(C)cccc3cc2CN1Cc1ccco1,-16%[38.3 µM],5,4,3.5µM*,-20%,22µM*
O=C(NC(=S)Nc1ccc(N2CCOCC2)cc1)c1cccc(Cl)c1,7%,x,u,u,1%,-23%
N#Cc1c(NC(=O)CCC(=O)O)sc2c1CCCCC2,7%,x,x,14µM*,x,x
SMILES,IMPase Li cell,IMPase cell inh,PNC inhibitor,ALDH1A1 block,12-hLO inh,HPGD block
COc1ccc(/C=C/N(CCc2ccc(OC)c(OC)c2)C(=O)C(F)(F)F)cc1,x,x,x,-21%[13.5 µM],x,x
CC1(C)CCC[C@]2(C)C3CC(=O)O[C@@]3(C)CC[C@H]12 (some centres undefined),10%,-2,x,20µM*,-6%,-1%
CCOC(=O)c1ccc(NC(=O)CSc2nc(C)cc(=O)[nH]2)cc1,-9%[38.3 µM],-4,-24,-3%,-9%,28µM*
C=CCC(C)(O)C#Cc1ccccc1 (centres undefined),-9%,x,x,5%,4%,-11%
COc1ccccc1C(=O)NCc1ccccc1,10%,7,-114*,12%,-9%,11µM*
COC(=O)[C@@]1(Cc2ccc(F)cc2)[C@H]2c3cc(C(=O)N(C)C)n(Cc4ccc(C)c(F)c4F)c3C[C@H]2CN1C(=O)c1ccccc1,20%,x,x,2%,-4%,-14%
N#CC1=C2SCN(Cc3ccco3)CN2C(=O)CC1c1ccc(Cl)cc1 (centres undefined),-2%[38.3 µM],16,-17,16µM*,u,11µM*
Nn1c(SCc2cccc3ccccc23)nnc1-c1ccco1,-25%[38.3 µM],u,-1,-8%,-2%,14µM*
Cc1cc(C)c2nc(SCC(=O)N3CC(=O)Nc4ccccc43)c(C#N)cc2c1,9%,9,-104*,u,-2%,u
Cc1ccc(C(C#N)c2ccc(Cl)nn2)cc1 (centres undefined),6%,x,x,8.9µM*,x,x
CCN(CC)c1ncnc2ccc(Br)cc12,25µM*,-8,u,u,-2%,-16%
COc1cccc(C(=O)N2CCN(Cc3ccccc3C(F)(F)F)CC2)c1,1%[38.3 µM],5,6,u,-24%,2%
Cc1ccc(O)c(C(=O)c2coc(=N)c(C(=O)NC(C)C)c2)c1,23%[38.3 µM],-1,-23,u,3%,18µM*
CC1Cc2ccccc2N1CC(=O)NC(=O)NCc1ccco1 (centres undefined),17%[38.3 µM],-4,-122*,u,-9%,-12%
OC[C@@H]1[C@@H](c2ccc(Cl)cc2)C(c2cccc(Cl)c2)=NN1c1ccccc1,-9%,x,x,u,-10%[0.00818 µM],u
O=C(N/N=C/c1ccc([N+](=O)[O-])cc1)c1[nH]ncc1Br,-6%,x,x,4%,x,x
COc1ccc(NC(=O)CN(c2cccc(C)c2C)S(=O)(=O)c2ccccc2)cc1OC,x,2,x,x,x,x
Cc1nc(-c2ccc(Br)cc2)ccc1C(=O)O,8.9µM*,x,u,-1%,0%,-13%
O=C(Nc1ccon1)c1ccc(N2CCCCC2)c([N+](=O)[O-])c1,20%,x,x,13µM*,x,x
CCOC(=O)c1c(NC(=O)OC)sc(C(=O)N(CC)CC)c1C,15%[38.3 µM],10,1,u,-6%,28µM*
O=c1onc2cnc3ccccc3n12,22%,9,x,u,u,u
Cc1nn(CCCC(=O)N2CCc3ccccc3C2)c(=O)c2cc3sccc3n12,-6%[38.3 µM],-4,-10,0%,-10%,-19%
COc1ccc(NC(=O)C2C3C=CC(C3)C2C(=O)NCc2ccco2)cc1 (centres undefined),19%[38.3 µM],15,11,-15%,-1%,25µM*
Cc1ccnc(NC(=O)CN(C)S(=O)(=O)c2cccc3nsnc23)c1,-6%[38.3 µM],7,64,0%,-1%,-15%
COc1ccc(-c2nc(C(=O)N3CCN(C)CC3)sc2-c2ccc(OC)cc2)cc1,6%,4,x,u,1%,u
